Compound activity: PubChem BioAssay, several laboratories
Mtb FBA inh – Mtb FBA enzyme inhibitors, primary screen, biochemical, fluorescence, strain H37Rv. AID 588726, 2011. 360,000 compounds, 2.3% hits. Fructose-bisphosphate aldolase (Mycobacterium tuberculosis (strain ATCC 25618 / H37Rv)), …. purified M. tuberculosis FBA, fluorescence read-out. inhibition, % at 1 µM; in the data active = inhibition above about 27%;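 note: 0% = vehicle and 100% = reference inhibitor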
Target sequence (P9WQA3 whole entry, looked up): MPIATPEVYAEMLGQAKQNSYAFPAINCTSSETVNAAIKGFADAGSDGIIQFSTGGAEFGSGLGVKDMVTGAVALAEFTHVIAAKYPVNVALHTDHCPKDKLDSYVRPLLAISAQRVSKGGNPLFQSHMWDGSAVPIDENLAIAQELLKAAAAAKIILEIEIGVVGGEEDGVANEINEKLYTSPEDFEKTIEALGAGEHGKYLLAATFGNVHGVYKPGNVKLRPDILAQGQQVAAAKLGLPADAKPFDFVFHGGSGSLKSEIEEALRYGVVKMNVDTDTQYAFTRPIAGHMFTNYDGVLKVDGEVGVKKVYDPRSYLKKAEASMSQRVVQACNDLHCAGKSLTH
BH1578 lux ind – inducers of Vibrio cholerae quorum light production without autoinducers, primary screen, BH1578 luxS cqsA deficient, single point | V. cholerae BH1578 lux reporter, luminescence, 6 h | activation, % at 18.7 µM | 350,000 compounds, 0.16% hits | AID 588436, 2011; in the data active = activation mostly above about 9.7%, no sharp cut-off
GDH-TPI counter – GDH-TPI coupling enzyme inhibitors, primary screen, artefact control for M. tuberculosis FBA inhibitor project, biochemical, absorbance, full deck; GDH-TPI coupled enzyme counterscreen, NADH absorbance; inhibition, % at 4.8 µM; 360,000 compounds, 1.2% hits; AID 588335, 2011;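 note: 0% = DMSO wells and 100% = wells lacking the enzyme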
CCHFV vOTU inh – CCHFV vOTU protease inhibitors, primary screen, biochemical, Pep-AMC substrate, fluorescence; AID 651958, 2012; inhibition, % at 11.5 µM; 370,000 compounds, 0.55% hits; note: 0% = vehicle wells with enzyme and 100% = no enzyme wells
The depositor's hits bear a star; i = inactive; nt = no result shown; + = active, no number. Sampled rows, rich in hits. Any-hit rate of the full collection: about 3.9%. Cut-off read from the data, not from the text of the source, unless noted: active = inhibition above about 30%; inactive = the rest.

SMILES	Mtb FBA inh	BH1578 lux ind	GDH-TPI counter	CCHFV vOTU inh
COc1ccccc1NC(=O)c1ccc(COc2ccccc2Br)o1	-0.6	i	2.1	0.2
Cc1nc(C(F)(F)F)nc(Nc2ccc(Br)cc2)c1C#N	-5.1	-0.2	2.3	-11.1
O=C(/C=C/c1ccco1)NC(=S)Nc1cccc(-c2nc3ccccc3s2)c1	0.5	-0.4	38.3*	9.8
COc1ccccc1CCC(=O)N1CCN(S(=O)(=O)c2cccc(F)c2)CC1	-3.1	i	6.2	-1.1
COc1ccc(C2CC(C(F)(F)F)n3nc(C(=O)N(C)Cc4cn(C)nc4C)c(Cl)c3N2)cc1 (centres undefined)	2.8	+	-5.4	3.7
N#C/C(=N\Nc1ccccc1)C(N)=S	-7.2	i	31.0*	-5.5
CN1CCN(CC(=O)Nc2ccc(S(=O)(=O)N(C)C)cc2)CC1	1.2	i	-4.4	-12.3
CC(=O)c1cccc(NC(=O)COC(=O)COc2ccc(Cl)cc2)c1	0.1	-0.4	3.8	-7.9
S=c1ncc2[nH]c(=S)[nH]c2[nH]1	1.0	i	35.7*	nt
CC(=O)Nc1cccc2c1C(=O)N(c1ccc(C)cc1)C2=O	-6.7	16.7*	14.4	-6.1
CCN(CC)CCNc1ncnc2c1sc1nc(N3CCOCC3)c3c(c12)CC(C)(C)SC3	7.1	1.4	33.7*	-2.8
CN(C(=O)CN1C(=O)S/C(=C\c2ccccc2)C1=O)C1CCS(=O)(=O)C1 (centres undefined)	-2.5	-0.5	44.8*	13.9
CC1=CC(=O)C2=C(C)CC[C@@H]3[C@H](OC(=O)[C@H]3C)[C@@H]12	1.1	i	6.0	7.5
CNc1nc(N)c([N+](=O)[O-])c(NCc2ccccc2)n1	-1.8	-0.2	42.0*	12.8
Nc1c(Cl)ncnc1N/N=C/c1cccc(O)c1	-2.1	i	41.5*	10.3
COc1cc([N+](=O)[O-])ccc1NC(=O)CCS(=O)(=O)c1ccc2c(c1)n(C)c(=O)c(=O)n2C	-3.2	0.9	-3.1	3.8
Nc1c(Cl)ncnc1N/N=C/c1ccncc1	-3.8	i	48.0*	3.3
COCCCN1C(=O)C(CC(=O)NCCN2CCOCC2)CC(C(=O)N2CCCCCC2)=C1C (centres undefined)	nt	nt	nt	-4.7
CCN1C(=O)S/C(=C/c2ccsc2)C1=O	-1.7	-1.4	38.8*	16.2
COc1ccc(/C=N/Nc2nc(=O)[nH]nc2C)cc1[N+](=O)[O-]	0.6	-0.3	37.9*	-1.2
CN(/C=C/C(=O)C(F)(F)F)Cc1ccccc1	-1.1	i	32.4*	-1.0
c1cncc(-c2nnc(-c3ccco3)o2)c1	113.7*	-17.1	-2.1	1.8
CC(C)C(=O)Nc1ccc2nn(-c3ccccc3)nc2c1	+	-2.4	23.5	-77.6
COc1ccc(C(=O)Nc2nnc(S(=O)(=O)N3CCC(C)CC3)s2)cc1OC	4.2	i	46.1*	15.2
CC(=O)c1c(OCC(=O)O)ccc2c(C)cc(=O)oc12	5.9	-5.0	17.1	0.4
SMILES	Mtb FBA inh	BH1578 lux ind	GDH-TPI counter	CCHFV vOTU inh
CN(C)c1nc(N)c([N+](=O)[O-])c(NCCO)n1	-1.9	-0.2	50.6*	16.5
CCOC(=O)N1CCN(Cc2nc3ccc([N+](=O)[O-])cc3c(=O)n2-c2ccc(OC)cc2OC)CC1	2.6	i	14.4	20.4
CN(C)c1nc(N)c([N+](=O)[O-])c(NCc2ccccc2)n1	0.1	-0.2	42.0*	3.2
Cc1cc(O)c(C(C)C)cc1N=Cc1ccc(N(C)C)cc1	-0.7	-3.8	46.5*	19.3
O=C(O)CC(CC(=O)Nc1ccc(F)c(Cl)c1)c1ccc(Cl)cc1Cl (centres undefined)	-0.6	-0.2	-14.3	-3.0
CCOC(=O)C1CCCCN1C(=O)CCn1nnnc1CN1CCOCC1 (centres undefined)	-2.1	-0.1	3.4	-0.5
CCCCC(=O)Nc1ncc2c(n1)CC(C)(C)CC2=O	146.6*	i	-5.3	3.1
COc1cc(/C=C/C(=O)Nc2ccc(C(C)=O)cc2)cc(OC)c1OC	0.8	i	45.2*	21.1
O=C(NCc1cccnc1)/C(=C/c1ccc(-c2cccc(C(F)(F)F)c2)o1)NC(=O)c1ccccc1	2.0	-1.4	32.5*	21.3
C=CCn1c(=O)/c(=C/c2ccc(Cl)cc2)s/c1=C(\C#N)c1nnc2n1CCCCC2	-1.9	i	33.3*	-10.9
